Screens from PubChem.
Sampled rows, rich in hits. Any-hit rate of the full collection: about 6.1%.
RORgamma inh: blocks mouse ROR gamma transcriptional activity | P51450 | Drosophila S2 Gal4-RORgamma UAS-luciferase reporter, 20 h | Potency, µM (titrated, usually from 53.6 µM), most hits filed as inhibitors | actives 5.4% (n = 310,000) | AID 2551; note: nearly all actives have a fitted effect of over 60% in size
Target sequence (P51450 whole entry, looked up, the tested form may be a part): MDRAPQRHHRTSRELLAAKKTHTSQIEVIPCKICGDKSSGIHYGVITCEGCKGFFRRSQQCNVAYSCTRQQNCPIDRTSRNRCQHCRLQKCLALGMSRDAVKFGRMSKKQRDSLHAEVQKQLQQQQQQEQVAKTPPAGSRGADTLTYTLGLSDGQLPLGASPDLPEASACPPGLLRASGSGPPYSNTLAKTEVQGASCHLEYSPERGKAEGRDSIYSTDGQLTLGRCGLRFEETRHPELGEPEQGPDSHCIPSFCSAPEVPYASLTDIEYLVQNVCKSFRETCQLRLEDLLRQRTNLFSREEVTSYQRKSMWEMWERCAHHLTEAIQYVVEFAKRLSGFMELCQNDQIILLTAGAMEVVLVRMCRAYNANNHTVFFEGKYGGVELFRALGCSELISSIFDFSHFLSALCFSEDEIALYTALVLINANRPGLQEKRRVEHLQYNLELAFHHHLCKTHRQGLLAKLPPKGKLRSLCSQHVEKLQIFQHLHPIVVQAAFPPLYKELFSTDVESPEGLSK
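Drosophila Schneider cells stably carrying a metallothionein-driven Gal4 DBD–ROR gamma fusion and a UAS-Photinus luciferase reporter were exposed to compound for 1 hr, then induced with copper sulfate (700 uM final) for 20 hr at ambient temperature before luminescence reading.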
ATXN2 expr inh: ATXN2 expression inhibition | HEK-293 ATXN2-luciferase reporter, luminescence, 24 h | Potency, µM (titrated, usually from 57 µM), hits mostly inhibitors | actives 0.72% (n = 360,000) | AID 1745845; note: nearly all actives have a fitted effect of over 55% in size
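ATXN2-luciferase reporter cells (luciferase flanked by upstream and downstream ATXN2 gene portions) were treated 24 h at 37 °C with compounds at up to 57 uM. SteadyGlo luminescence gave expression; GF-AFC fluorescence gave viability.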
S2 tox: cell viability loss in ATXN counter-screen; S2 cells (HEK-293 line with an ATXN2-luciferase reporter) viability, CellTiter-Fluor protease fluorescence, 24 h; Potency, µM (doses to about 56.7 µM), actives largely listed as cytotoxic; actives 0.49% (n = 400,000); AID 651635; note: nearly all actives have a fitted effect of over 40% in size
HepG2 tox: counter-screen for TGF-b inhibitors: cytotoxicity in HepG2 cells; Potency, µM (top dose mostly 46.1 µM), most hits filed as cytotoxic; actives 0.76% (n = 410,000); HepG2 CAGA-GFP viability, ATP luminescence, 18 h
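CellTiter-Glo luminescence gave cytotoxicity after 18 hours at 37 degrees C. The cells were HepG2 CAGA-GFP in 1% FBS DMEM, stimulated with 500 pg/mL TGF-beta after compound addition. %Activity was normalised to no-cell wells (complete cell-killing) and DMSO (no toxicity), and curves were fitted and classified.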
Gal4-VP16 FLuc: Gal4-VP16 reporter inhibition counter-screen. actives 3.5% (n = 310,000). Drosophila S2 Gal4-VP16 UAS-luciferase, luminescence, 20 h. Potency, µM (highest dose often 53.6 µM), actives largely listed as inhibitors;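 note: Gal4-VP16 expression switched on by copper sulfate through the metallothionein promoter; nearly all actives have a fitted effect of over 50% in size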
TGFb SMAD3 inh: blocks TGF-b signaling; HepG2 CAGA-GFP TGF-b/SMAD3 reporter, GFP fluorescence, 18 h; TGF-beta stimulated, 500 pg/mL final; Potency, µM (titrated, usually from 46.1 µM), hits mostly inhibitors; actives 1.2% (n = 410,000); AID 588855; note: nearly all actives have a fitted effect of over 65% in size
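Inhibition of TGF-beta-driven CAGA-GFP reporter expression in HEPG2 cells is measured by cellular GFP fluorescence after 18 h stimulation with 500 pg/mL recombinant TGF-beta in 1% FBS medium at 37 degrees C.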
Each line names hits and unclear results; the compound was inactive in the other large screens. Calls come from the whole dose curve; as a rule, active = well fitted curve in the direction sought with a large enough effect; inconclusive = small, poorly fitted or top-dose-only effect, or another doubt; inactive = no such curve, though single readings can be large; an effect the other way counts as inactive or inconclusive.

Cc1ccc(NC(=O)CSc2[nH]c(=O)ncc2C)cc1	none (no result: RORgamma inh, ATXN2 expr inh, S2 tox, Gal4-VP16 FLuc)
Cc1ccsc1/C=N/NC(=O)c1ccccn1	Gal4-VP16 FLuc inconclusive
Cc1cccc(C(=O)Nc2cccc(C(=O)N/N=C/c3ccccn3)c2)c1	none (no result: ATXN2 expr inh)
C=CCOC(=O)C1=C(C)NC(=S)C(C#N)(CC=C)C1c1ccccc1Cl (centres undefined)	RORgamma inh inconclusive, TGFb SMAD3 inh 11µM (no result: ATXN2 expr inh)
COc1ccc(OCc2cc(/C=N\NC(=O)c3ccccc3)ccc2OC)cc1	RORgamma inh inconclusive, Gal4-VP16 FLuc inconclusive
CCc1nc2ccccc2n1CCCCOc1cccc(C)c1	ATXN2 expr inh inconclusive, S2 tox inconclusive, TGFb SMAD3 inh inconclusive (no result: RORgamma inh, Gal4-VP16 FLuc)
O=C(Cc1cccs1)NNC(=S)NC(=O)c1ccc(F)c(F)c1	RORgamma inh 6.31µM, S2 tox inconclusive, Gal4-VP16 FLuc 5.62µM, TGFb SMAD3 inh inconclusive
O=C(N/N=C\c1cc(Br)cs1)c1ccncc1	RORgamma inh 1.58µM, S2 tox inconclusive, Gal4-VP16 FLuc 2.82µM (no result: ATXN2 expr inh)
Cc1cccc(C(c2sc3nc(-c4ccco4)nn3c2O)N2CCN(c3ccccc3)CC2)c1 (centres undefined)	TGFb SMAD3 inh inconclusive (no result: RORgamma inh, Gal4-VP16 FLuc)
Cc1cc(C)n(-c2nc3ccccc3nc2Nc2ccc(Cl)cc2Cl)n1	none (no result: RORgamma inh, ATXN2 expr inh, S2 tox, Gal4-VP16 FLuc)
COc1ccc(NC(C)C(=O)N/N=C/c2ccc([N+](=O)[O-])s2)cc1 (centres undefined)	RORgamma inh inconclusive, ATXN2 expr inh inconclusive, S2 tox inconclusive, HepG2 tox 17.8µM, Gal4-VP16 FLuc inconclusive, TGFb SMAD3 inh 12.6µM
COc1ccc(-n2c(=O)c3ccccc3n(CC(=O)NCCc3ccccc3)c2=O)c(OC)c1	S2 tox inconclusive (no result: RORgamma inh, Gal4-VP16 FLuc)
O=C(N/N=C/c1ccccn1)c1ccc([N+](=O)[O-])cc1	TGFb SMAD3 inh inconclusive
Cc1nc(NC(N)=S)sc1C(=O)Nc1ccccc1	RORgamma inh 11µM, HepG2 tox 11µM
CCC(C)NC(=O)c1sc2nc3n(c(=O)c2c1C)CCC3 (centres undefined)	TGFb SMAD3 inh inconclusive (no result: RORgamma inh, ATXN2 expr inh, S2 tox, Gal4-VP16 FLuc)
COc1cc(/C(O)=C(\C#N)c2nc3ccccc3[nH]2)cc(OC)c1OC	RORgamma inh 11.2µM, Gal4-VP16 FLuc inconclusive (no result: ATXN2 expr inh)
S=c1nc(-c2ccccc2)n(Cc2cccnc2)c2c1CCCC2	S2 tox inconclusive
C=CCOC(=O)C(C(C)=O)C(NC(=O)OC)c1ccco1 (centres undefined)	none (no result: ATXN2 expr inh, S2 tox, HepG2 tox, TGFb SMAD3 inh)
COC(=O)c1sc(NC(=S)NC(=O)c2cccc(C)c2)nc1C	RORgamma inh 4µM, Gal4-VP16 FLuc inconclusive
Cc1onc(-c2c(F)cccc2Cl)c1C(=O)Nc1nc2ccccc2[nH]1	RORgamma inh 2.82µM, Gal4-VP16 FLuc inconclusive, TGFb SMAD3 inh inconclusive
COc1cc(=O)n2c(c1C(=O)NC(C)c1ccco1)CCN(C(=O)c1cccc(C)c1C)CC2 (centres undefined)	none (no result: RORgamma inh, ATXN2 expr inh, HepG2 tox, Gal4-VP16 FLuc, TGFb SMAD3 inh)
Cc1ccc(-c2nc3ccccc3s2)cc1NC(=S)NC(=O)/C=C/c1ccco1	RORgamma inh 3.98µM, S2 tox inconclusive, Gal4-VP16 FLuc 10µM
O=C(Nc1nc2cccc(-c3ccc(CN4CCS(=O)(=O)CC4)cc3)n2n1)C1CC1	none (no result: RORgamma inh, S2 tox, HepG2 tox, Gal4-VP16 FLuc, TGFb SMAD3 inh)
C/C(=N\O)c1cc(Cl)cc(Cl)c1O	RORgamma inh inconclusive
Cn1ncc2c(Nc3ccc(O)cc3)nc(Cl)nc21	none
COC(=O)c1cc2oc3ccccc3c2n1Cc1nc(-c2ccc(Cl)cc2)oc1C	none (no result: RORgamma inh, Gal4-VP16 FLuc)
CCOc1ccc(OCCn2c(=S)[nH]c3ccccc32)cc1	RORgamma inh 5µM, Gal4-VP16 FLuc 5µM (no result: ATXN2 expr inh)
